Sampled rows, rich in hits. Any-hit rate of the full collection: about 3.9%.
Anthrax LF inh2 = inhibitors of Bacillus anthracis lethal factor protease; multiplex microsphere protease cleavage assay, LF; inhibition, % at 10 µM; 360,000 compounds, 0.12% hits; also: plate controls were buffer without enzyme for full effect and enzyme alone for no effect
Target sequence (P15917 whole entry, looked up): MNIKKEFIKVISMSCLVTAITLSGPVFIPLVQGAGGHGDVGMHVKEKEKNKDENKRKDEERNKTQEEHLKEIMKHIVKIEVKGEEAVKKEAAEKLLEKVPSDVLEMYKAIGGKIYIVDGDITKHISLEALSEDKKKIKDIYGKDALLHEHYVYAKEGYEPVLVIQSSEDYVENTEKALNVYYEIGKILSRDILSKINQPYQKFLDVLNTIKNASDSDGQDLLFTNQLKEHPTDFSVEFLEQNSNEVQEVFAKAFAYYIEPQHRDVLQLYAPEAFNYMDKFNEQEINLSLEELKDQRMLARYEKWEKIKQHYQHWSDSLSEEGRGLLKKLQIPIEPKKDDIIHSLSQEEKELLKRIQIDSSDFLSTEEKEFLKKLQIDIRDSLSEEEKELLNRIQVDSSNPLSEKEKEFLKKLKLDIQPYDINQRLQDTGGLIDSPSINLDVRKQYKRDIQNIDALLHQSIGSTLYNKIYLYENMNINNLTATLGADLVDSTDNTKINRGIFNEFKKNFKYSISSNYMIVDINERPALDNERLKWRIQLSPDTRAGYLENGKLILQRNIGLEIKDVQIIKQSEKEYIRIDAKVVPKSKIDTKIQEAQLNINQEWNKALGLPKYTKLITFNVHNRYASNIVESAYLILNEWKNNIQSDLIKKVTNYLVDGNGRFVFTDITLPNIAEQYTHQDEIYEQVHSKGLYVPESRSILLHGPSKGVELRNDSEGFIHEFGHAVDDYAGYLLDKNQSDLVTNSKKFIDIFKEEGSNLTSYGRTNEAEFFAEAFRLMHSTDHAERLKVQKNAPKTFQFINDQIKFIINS
BoNT A protease = blocks Botulinum neurotoxin A light chain protease; multiplex microsphere protease substrate cleavage, flow cytometry; inhibition, % at 10 µM; 360,000 compounds, 0.17% hits; AID 588499; also: plate controls were buffer without enzyme for full effect and enzyme alone for no effect
BoNT-F LC inh = BoNT F light chain protease inhibition | Multiplex microsphere protease cleavage assay, flow cytometry | inhibition, % at 10 µM | 360,000 compounds, 0.22% hits | AID 588497; in the data active = inhibition above about 35%, passing the limit was not always enough; inconclusive = no clear call, values can overlap the other calls; also: plate controls were buffer without enzyme for full effect and enzyme alone for no effect
3CLpro inhibitor = SARS-CoV 3CLpro protease inhibition; P0C6X7; recombinant SARS-CoV 3CLpro, quenched FRET peptide cleavage; inhibition, % at 6 µM; 290,000 compounds, 0.14% hits; AID 1706; in the data active = inhibition above about 12%
CCHF vOTU inh = blocks the CCHF virus ovarian tumor domain protease; CCHFV vOTU protease, Pep-AMC fluorescence; inhibition, % at 11.5 µM; 370,000 compounds, 0.55% hits; AID 651958; in the data active = inhibition above about 30%; also: 0% = vehicle wells with enzyme and 100% = no enzyme wells
Bead autofluor = flagged as autofluorescent in microsphere protease counterscreen; fluorescence intensity (no concentration beside the values); compound autofluorescence counterscreen, microsphere flow cytometry; stronger effect = higher value; 360,000 compounds, 3.1% hits; in the data active = fluorescence intensity above about 16000; inconclusive = no clear call, values can overlap the other calls
An asterisk follows results filed as active; ? = inconclusive; nt = no result shown. Rule as the data show it, unless noted: active = inhibition above about 30%; inconclusive = no clear call, values can overlap the other calls; inactive = below that.

SMILES	Anthrax LF inh2	BoNT A protease	BoNT-F LC inh	3CLpro inhibitor	CCHF vOTU inh	Bead autofluor
O=C(COC(=O)CNC(=O)C12CC3CC(CC(C3)C1)C2)Nc1ccccc1	-16	?	11	-6	3	19773*
O=c1[nH]c(CN2CCN(C/C=C/c3ccccc3)CC2)nc2ccccc12	1	?	-2	2	-3	21675*
O=C(Cc1cccs1)Nc1nc2c(s1)CCCC2	-2	-3	-6	-3	-1	17280*
O=C(N/N=C/c1ccc(F)cc1)c1ccc(OCc2ccccc2)cc1	3	0	-2	7	-6	4597
Cc1nn(C)cc1C(=O)Nc1cc(Oc2ccc(Cl)cc2)cc([N+](=O)[O-])c1	-1	0	4	6	nt	9504
O=C(N1CCOCC1)n1nnc2ccccc21	0	-1	-2	0	-1	22842*
COc1ccccc1N(C)S(=O)(=O)c1ccc(C(=O)N(C)Cc2ccc(Cl)s2)cc1	-10	-1	1	nt	11	2857
CC1=C(C(=O)Nc2ccccc2)C(c2ccncc2)n2nnnc2N1 (stereo not given)	?	1	6	3	13	?
CC(NC(=O)OCc1ccccc1)C(=O)NCC1CCCO1 (stereo not given)	-1	1	2	-2	3	22834*
Cc1cc(C(=O)OCC(=O)Nc2c(Cl)cccc2C(F)(F)F)c(C)o1	0	-2	4	nt	-3	5563
O=C(NCc1ccc(Cl)cc1)C1C2C=CC3(CN(Cc4cccnc4)C(=O)C13)O2 (stereo not given)	-3	-6	-10	-3	-4	25239*
Cc1cccc(N2CCN(C(=O)CCNC(=O)Cn3ccc4ccccc4c3=O)CC2)c1C	-19	?	10	3	0	19164*
Cc1ccc(C(=O)C2CCN(CC(=O)Nc3ccc(N(C)C)cc3)CC2)cc1	-1	?	-5	-1	20	21202*
Cc1ccc(S(=O)(=O)c2c(N)n(/N=C/c3ccco3)c3nc4ccccc4nc23)cc1	-4	0	-4	1	-5	20865*
Cc1cccc(N2CCN(C(=O)c3ccc(Cl)c(NC4=NC5CS(=O)(=O)CC5S4)c3)CC2C)c1 (stereo not given)	-3	0	0	-2	1	4473
CC1CN(C(=O)Nc2ccc(F)cc2)C2(CCCCCC2)O1 (stereo not given)	-2	-2	-17	2	12	2691
Nc1nnc(Cc2ccc(F)cc2)s1	4	1	-1	0	7	4021
Cc1cc(C)nc(NS(=O)(=O)c2ccc(NS(=O)(=O)c3ccsc3)cc2)n1	19	-1	?	6	-1	3827
S=C(Nc1ccc2c(c1)OCO2)NC1CCN(Cc2ccccc2)CC1	0	0	-3	4	-1	20636*
COc1ccccc1OP(=O)(O)Oc1ccccc1OC	-3	0	-1	1	-1	4316
C=CCSC1=C(C#N)C2(CCCCC2)C(C#N)C(=O)N1 (stereo not given)	1	?	2	-2	-2	19902*
CCN(CC)C(=O)C1CCCN(Cc2ccc(OC)c(C)c2C)C1 (stereo not given)	-1	?	2	1	0	21287*
Cc1nn(CC(=O)Nc2ccc3c(c2)nc2n3CCOC2)c(=O)c2ccccc12	1	1	1	6	-2	21862*
CC(=NCCCN1CCOCC1)c1c(O)[nH]c(=O)[nH]c1=O	-3	4	6	0	7	20875*
Cc1ccc(C(=O)C(OC(=O)COc2ccccc2C)c2ccccc2)cc1 (stereo not given)	-6	-1	-7	-2	1	17155*
SMILES	Anthrax LF inh2	BoNT A protease	BoNT-F LC inh	3CLpro inhibitor	CCHF vOTU inh	Bead autofluor
CN(C)Cc1c(C(=O)N/N=C/c2ccncc2)nnn1-c1nonc1N	13	2	42*	0	-3	3978
Oc1c(C=C2N=c3ccccc3=N2)sc(=S)n1-c1ccccc1	26	44*	17	-4	-11	2577
COP(=O)(O)C(C)NC(=O)OCc1ccccc1 (stereo not given)	nt	nt	nt	nt	1	nt
C=CCC1NS(=O)(=O)OC2CCCC12 (stereo not given)	-11	-1	-7	-7	17	4353
CCN(CC)Cc1cc(C(C)=O)ccc1OCC(C)C	-3	0	0	3	10	16228*
Cc1ccc(S(=O)(=O)NC(=O)CSc2nc3ccccc3s2)cc1	-1	-1	-2	-5	-13	16909*
N#Cc1c(NC(=O)c2ccccc2Cl)n(Cc2ccccc2)c2nc3ccccc3nc12	9	31*	1	1	101*	2894
Cc1ccc(N2CCCn3c2cc(C)c(C#N)c3=O)cc1C	-5	2	2	2	0	21058*
COc1ccc(-c2[nH]nc3c2C(c2ccsc2)C(C#N)=C(N)O3)cc1 (stereo not given)	-4	-1	-4	4	-1	16667*
CCCCCn1c(CN2CCN(c3cccc(Cl)c3)CC2)nc2c1c(=O)n(C)c(=O)n2C	0	0	2	4	-4	8145
COc1cc(C(=O)NC2=C(C#N)CCC2)cc(OC)c1OC	-1	-1	1	0	3	2164
CN(CC(=O)Nc1ccccc1F)S(=O)(=O)c1ccc2c(c1)n(C)c(=O)c(=O)n2C	nt	nt	nt	-1	9	nt
Cc1ccc(-c2cc(-c3ccco3)c3c(N)c(C(=O)NN)oc3n2)cc1	-11	0	-22	4	11	4125
C=CCn1c(SCC)nc2sc3c(c2c1=O)CCc1ccccc1-3	-1	-2	-5	-1	-2	17250*
CC1CCCC(NC(=O)CCn2c(=O)oc3ccccc32)C1C (stereo not given)	-4	1	0	1	-3	22573*
CCOC(=O)c1c(-c2ccc(C)o2)csc1NC(=O)COC(=O)c1cccs1	-4	-4	-52	3	14	6188
Cc1ccccc1CC(=O)Nc1nnc(-c2cccnc2)s1	nt	nt	nt	nt	-6	nt
C=CCn1c(=NC(=O)c2ccc(S(=O)(=O)N3CCc4ccccc4C3)cc2)sc2cc(S(N)(=O)=O)ccc21	-1	0	11	2	-89	9145
O=S(=O)(NCCOc1ccccc1)c1ccc2ccccc2c1	2	?	3	0	-6	19154*
COCC(=O)Nc1nc(-c2ccccc2)c(C)s1	-1	-1	-2	4	12	19856*
CC1Cc2cc(S(=O)(=O)N3CCC(C(=O)Nc4ccccn4)CC3)ccc2N1C(=O)C1CCC1 (stereo not given)	2	1	5	-7	-3	5592
CC1=C(C(=O)N2CCOCC2)C(c2ccccc2F)C2=C(CC(C)(C)CC2=O)N1 (stereo not given)	-3	2	2	0	-76	19197*
CCCC(=O)NC(Nc1ccc(S(=O)(=O)Nc2cc(C)on2)cc1)(C(=O)OCC)C(F)(F)F (stereo not given)	3	0	0	-9	7	8537
CCOC(=O)C1=C(c2ccccc2)Nc2ncnn2C1c1cc(OC)ccc1OC (stereo not given)	2	1	2	3	-13	21867*
CCCCn1nc(NC(=O)c2cccs2)c2cc3cc(OC)ccc3nc21	15	17	14	6	12	2800
CC1C(C#N)=C(N)OC2=C1C(=O)CC(C)(C)C2 (stereo not given)	-4	0	-5	1	-8	6110
Cc1nn(-c2ncc(C(F)(F)F)cc2Cl)c(=O)n1-c1ccccc1F	-4	-2	-6	3	3	5321

Assay outcomes from PubChem BioAssay.
